# Test results published in PubChem BioAssay AID1850 (Southern Research Specialized Biocontainment Screening …, 2009).
# Values joined by “and” are separate entries in the source; they are usually repeats but may differ in a detail not shown here. Equal entries are not always repeated. Among all 310,000 compounds or so, about 1,000 (0.32%) were called active. The list is a sample of the results. Potency and affinity values are given separately. Values without a mark were called inactive. No rule for the calls is given here.
# Experiment: PhoP regulon inhibitors, Salmonella typhi PhoP promoter GFP reporter, confirmatory (AID 1850);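 also: 0% = induced wells with vehicle and 100% = uninduced wells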
# Settings: fluorescence, 4 h, at 50 µM, hits give high values
row,Structure (SMILES),inhibition
1,CC(C)(C)C(=O)Nc1ccnn1C1CCN(C(=O)c2ccc(Cl)cc2F)CC1,-1.83%
2,Cc1cc(OCc2nc(-c3cccnc3)no2)c(C)cc1Br,-4.41%
3,O=C1[C@@H]2Cc3c([nH]c4ccccc34)C(c3cccc(Br)c3)N2C(=O)CN1C1CCN(Cc2ccccc2)CC1 (stereo partly drawn),0.55%
4,CCOc1cc(C(=O)Nc2ccccc2N2CCOCC2)ccc1OCC(=O)N1CCCCC1,-2.04%
5,C[C@@H]1Cc2c(O)c(O)cc(O)c2C(=O)O1,6.45%
6,CC1Oc2cc3c(-c4c(O)cc(O)c5c(O)c6c(cc45)OC(C)C(C)C6=O)c(O)cc(O)c3c(O)c2C(=O)C1C (stereo not drawn),15.3%
7,Cc1cnc(C(=O)NC2CC(C)(C)Cc3c2cnn3-c2cccc(F)c2)cn1 (stereo not drawn),-5.99%
8,NC(=O)c1ccc(SCC(=O)OCC(=O)NCc2ccco2)c([N+](=O)[O-])c1,-1.63%
9,Nc1nc(N)nc(-c2cccc(Cl)c2Cl)n1,-6.05%
10,Nc1nnc(-c2ccccc2)c(-c2ccccc2)n1,-9.89%
11,CC(=O)N1CCN(S(=O)(=O)c2cccc(C(=O)Nc3ccccc3N3CCCC3)c2)CC1,-2.62%
12,O=C(O)[C@H](Cc1ccccc1)NC(=O)N1CCOCC1,-2.76%
13,O=C(CCNC(=O)c1ccc(Br)cc1)NCc1cccnc1,-2.13%
14,COc1ccc2[nH]cc(C(=O)CCl)c2c1,30.9%
15,COc1ccc2c(C(=O)CN3CCN(CCO)CC3)c[nH]c2c1,-2.19%
16,CCc1nc(SCC#N)c(C#N)cc1C,-1.52%
17,CC(CCc1ccccc1)NCc1cccc2ccccc12 (stereo not drawn),-6.36%
18,COc1ccccc1CCNCc1cccc(C(F)(F)F)c1,2.37%
19,CCC[C@@H](CN[C@@H](CNC)[C@H](C)CC)NCC1CCC(C(C)(C)C)CC1 (stereo partly drawn),11.1%
20,CNC[C@@H](C)NC[C@@H](Cc1ccccc1)NCCc1ccccc1,19.6%
21,CCC[C@H](CN[C@@H](CNC)[C@H](C)O)NCCc1ccc(OC)cc1,-14.6%
22,CC(Cc1cccc(C(F)(F)F)c1)NCCOC(=O)c1ccccc1 (stereo not drawn),12.2% and -11.7%
23,Cc1cc(C)n2c(Nc3ccc4c(c3)OCCO4)c(-c3ccccc3)nc2n1,-10.2%
24,CCCCN1C(=O)C2NN=C(C(=O)OCC)C2C1=O (stereo not drawn),8.14%

row,Structure (SMILES),inhibition
1,Cc1ccc(-n2nc3c(c2NC(=O)c2ccc4c(c2)OCO4)CS(=O)(=O)C3)cc1C,-5.55%
2,COc1ccccc1N1C(=O)c2ccccc2NC1c1cc(OC)c(OC)c(OC)c1 (stereo not drawn),2.7%
3,CCc1ccccc1NC(=O)C1CCN(C(=O)c2ccc([N+](=O)[O-])cc2)CC1,-0.4%
4,O=C(NCc1ccc(OC(F)(F)F)cc1)C1CC2Cn3c(nc4ccccc43)C2N1Cc1ccccc1 (stereo not drawn),2.43%
5,N#Cc1c(-c2ccccc2)cc(-c2ccc(O)cc2)nc1N,-7.46%
6,O=C(COC(=O)c1ccccc1[N+](=O)[O-])NC(=O)c1ccccc1,-0.26%
7,CCNC(=O)Cn1c(=O)c(=O)n(Cc2ccccc2)c2ccc(Cl)cc21,-13.1%
8,Cc1ccc(CC2CC(=O)N(c3ccc(C)cc3)C2=O)cc1 (stereo not drawn),7.02%
9,CCn1c2ccccc2c2cc(NC(=O)CSc3nnc(-c4ccccc4OC)n3N)ccc21,-0.4%
10,N=c1c2c(-c3ccccc3)c(-c3ccccc3)n(Cc3ccco3)c2ncn1CCCO,12.1%
11,N=c1c2c(-c3ccccc3)c(-c3ccccc3)n(Cc3ccccc3)c2ncn1CCCn1ccnc1,-3.96%
12,CCOC(=O)C1=C(CS(=O)(=O)c2ccccc2)NC(=O)NC1c1ccc(OC)c(OC)c1 (stereo not drawn),-2.15%
13,Cn1c2c(c(=O)n(C)c1=O)CN(Cc1ccc(F)cc1)CN2,7.57%
14,Fc1ccc(-c2nc3ccccc3[nH]2)cc1,-1.08%
15,c1ccc2[nH]c(-c3ccncc3)nc2c1,5.01%
16,C[N+](C)(C)CCCCCCCCCC[N+](C)(C)C,8.92%
17,C#CC[N+](C)(C)CCCCCCCCCC,2.68%
18,CCCCCC[N+](C)(C)CCSSCC[N+](C)(C)CCCCCC,5.58%
19,C[N+](C)(C)CCCCCC[N+](C)(C)C,-25.1%
20,CC1CC(=O)Nc2ccccc2N1C(=O)Nc1ccc(F)cc1 (stereo not drawn),-0.31%
21,Cc1ccc(-c2ccc(C(=O)O)o2)cc1Cl,6.76%
22,CCOC(=O)C(=CNc1cc(C)ccc1C)C(=O)OCC,-9.72%
23,CCOC(=O)Cc1csc(NC(=O)c2cnc3scc(C)n3c2=O)n1,-13.9%
24,O=C(O)c1cc(S(=O)(=O)N2CCN(C(c3ccccc3)c3ccccc3)CC2)ccc1Cl,-2.19%

row,Structure (SMILES),inhibition
1,CN1CCN(C(c2ccccc2)c2ccc(Cl)cc2)CC1 (stereo not drawn),-4.81%
2,CN1CCN(C(c2ccccc2)c2ccccc2)CC1,-1.19%
3,CN1CCN(CCOc2cccc(Cl)c2)CC1,4.36%
4,Cc1cc(C)cc(C(=O)NCC(=O)OC(C)C(=O)N(C)c2ccccc2)c1 (stereo not drawn),-2.85%
5,Cc1nc2sc3c(c2c(=O)[nH]1)CCCCC3,-10.5%
6,Cc1ccccc1-n1ccnc1SCC(=O)NCc1ccco1,1.18%
7,O=C(c1ccc(Cl)c(NC2=NC3CS(=O)(=O)CC3S2)c1)N1CCN(c2ccccc2)CC1 (stereo not drawn),-0.27%
8,Cc1ccc(OCCn2cc(C#N)c3ccccc32)cc1,-3.38%
9,COc1ccc(F)cc1S(=O)(=O)NC1CC(C)(C)NC(C)(C)C1,-0.42%
10,CCOc1cccc2sc(=NC(=O)CCS(=O)(=O)c3ccc(F)cc3)n(C)c12,-5.1%
11,O=C(C1CCCN(S(=O)(=O)c2cccc3nonc23)C1)N1CCN(c2cccc(Cl)c2)CC1 (stereo not drawn),2.17%
12,CCCNC(=O)C1CC(=O)N(c2ccc(OCC)cc2)C1 (stereo not drawn),-4.98%
13,Oc1ccccc1Nc1nc(NCc2ccccc2)c2ccccc2n1,2.95%
14,Cc1cccc(Nc2nc(N)c([N+](=O)[O-])c(NCc3ccco3)n2)c1,-6.31%
15,COc1ccc(OC)c(Nc2nc(NCc3ccco3)c3ccccc3n2)c1,-4.32%
16,Cc1ccccc1Nc1nc(NCc2ccco2)c2ccccc2n1,-14.1%
17,Fc1ccccc1-c1nc(NCc2ccco2)c2ccccc2n1,-5.43%
18,CSc1nc(NCc2ccco2)c2ccccc2n1,3.85%
19,COc1cccc(-c2nc(NCc3ccco3)c3ccccc3n2)c1O,-5.74%
20,Cc1cccc(Nc2nc(NCc3ccco3)nc(N)c2[N+](=O)[O-])c1,-3.95%
21,COc1ccccc1-c1c(C)nn2c(N3CCC4(CC3)OCCO4)cc(C)nc12,-2.41%
22,O=C(COC(=O)C1CC(=O)N(c2nc(-c3ccccc3)cs2)C1)c1ccccc1 (stereo not drawn),-9.24%
23,CC(=O)NC(Cc1ccc(N(CCCl)CCCl)cc1)C(=O)NCC(=O)NCC(=O)O (stereo not drawn),6.1%
24,Cc1nn(CCCC(=O)NCCCN2CCN(C)CC2)c(=O)c2c1sc1ccccc12,11.5%

row,Structure (SMILES),inhibition
1,Cc1ccc(S(=O)(=O)NCCC(=O)OCc2ccc([N+](=O)[O-])cc2)cc1C,-4.36%
2,COC(=O)c1cc2oc(C)cc2n1CC(=O)N1CCCc2ccccc21,-6.03%
3,O=C(Nc1ccn(Cc2c(F)c(F)c(F)c(F)c2F)n1)c1cccc(Cn2cc([N+](=O)[O-])cn2)c1,-7.4%
4,CCc1cccc(C)c1NC(=O)c1cccnc1,-4.39%
5,O=C1C(Cl)=C(NCCN2CCCCC2)C(=O)c2ccccc21,-2.93%
6,Cc1ccc(Nc2nc(NCc3ccco3)c3ccccc3n2)cc1,5.88%
7,Nc1nc(Nc2ccccc2)nc(NCc2ccco2)c1[N+](=O)[O-],3.06%
8,O=C(OCC(=O)N(Cc1ccccc1)Cc1ccccc1)c1ccccc1NCCO,-4.63%
9,CSc1nc2c(c(=O)[nH]1)C(c1ccc(C(F)(F)F)cc1)CC(=O)N2 (stereo not drawn),6.77%
10,CNc1oc(-c2cccs2)nc1S(=O)(=O)c1ccccc1,-10%
11,COc1ccc(C(OCC(O)CN(C)C2CCCCC2)c2ccc(OC)cc2)cc1 (stereo not drawn),-25.4%
12,Cc1ccc(/C=N/NC(=O)C(O)c2ccccc2)o1 (stereo not drawn),1.91%
13,O=C(N/N=C/c1ccc(Br)s1)c1ccccc1[N+](=O)[O-],-8.63%
14,Cc1cc(C(=O)N/N=C/c2ccc([N+](=O)[O-])s2)c2ccccc2n1,4.3%
15,O=C(N/N=C/c1ccc([N+](=O)[O-])s1)c1cccc(Br)c1,-0.18%
16,O=C(N/N=C/c1ccc([N+](=O)[O-])s1)c1ccccc1,6.9%
17,O=C(N/N=C/c1ccc(Cl)s1)C(O)c1ccccc1 (stereo not drawn),-6.88%
18,O=C(N/N=C/c1ccc(-c2ccc([N+](=O)[O-])cc2)o1)C(O)c1ccccc1 (stereo not drawn),-3.63%
19,Cc1ccc(NC(C)C(=O)N/N=C/c2ccc([N+](=O)[O-])s2)cc1 (stereo not drawn),-1.13%
20,O=C(c1cc2ccccc2cc1O)N1CCN(c2ccc([N+](=O)[O-])cc2)CC1,6.8%
21,O=C(NCCCSc1ccccc1)c1ccc(=O)[nH]c1,-9.17%
